Measurements published in PubChem BioAssay.
The source made the active and inactive calls. Unless noted, how the calls were made is not given here.

Columns and labels:
[1] = tested on: XIP peptide (Xip251-270) binding; assay: small-molecule binders of XIP peptide, primary screen, biochemical, small-molecule microarray, fluorescence 635/667 nm, 0.1 µg/mL protein (AID 1182); conditions: fluorescent protein binding, 635 nm, higher = more signal, called active from +8 up or from −8 down
[2] = tested on: XIP peptide (Xip251-270); assay: small-molecule binders of XIP peptide, primary screen, biochemical, small-molecule microarray, fluorescence 635/667 nm, 0.5 µg/mL protein (AID 1183); conditions: small-molecule microarray binding, fluorescence 635 nm; higher = more signal
[3] = Plasmodium falciparum growth inhibition, primary screen, strain 3D7, DAPI fluorescence, 100 nL (AID 1184);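 further: parasites grown inside human red blood cells in medium with human serum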; conditions: P. falciparum 3D7 growth, 3 d, higher = more signal
[4] = biological target: Homeobox protein Hox-A13 (Mus musculus) (UniProt Q62424); assay: inhibitors of HoxA13-DNA binding, primary screen, biochemical, fluorescence polarization, labeled oligonucleotide (AID 1185); conditions: 15 min, higher = more signal, called active from +8 up or from −8 down
[5] = inhibitors of hydroxyurea-induced Chk1 phosphorylation, primary screen, imaging, HeLa, phospho-Chk1 antibody, percent positive cells (AID 1186); conditions: hydroxyurea-induced phospho-Chk1 immunofluorescence imaging, higher = more signal
[6] = inhibitors of hydroxyurea-induced Chk1 phosphorylation, primary screen, imaging, HeLa, phospho-Chk1 nuclear intensity (AID 1187); conditions: hydroxyurea-induced phospho-Chk1 immunofluorescence imaging, higher = more signal

Chain of Homeobox protein Hox-A13 (Mus musculus) (Q62424 whole entry, looked up): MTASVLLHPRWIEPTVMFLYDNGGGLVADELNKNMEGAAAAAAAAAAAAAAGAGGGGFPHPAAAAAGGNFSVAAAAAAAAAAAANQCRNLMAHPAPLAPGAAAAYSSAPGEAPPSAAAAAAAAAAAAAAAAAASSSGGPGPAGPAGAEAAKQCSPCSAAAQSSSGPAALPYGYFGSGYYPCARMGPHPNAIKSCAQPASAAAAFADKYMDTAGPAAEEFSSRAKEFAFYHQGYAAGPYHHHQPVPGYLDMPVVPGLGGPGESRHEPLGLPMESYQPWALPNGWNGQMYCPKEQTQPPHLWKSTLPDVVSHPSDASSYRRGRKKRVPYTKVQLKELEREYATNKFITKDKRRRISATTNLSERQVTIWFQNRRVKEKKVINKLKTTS

| SMILES | composite z-score [1] | composite z-score [2] | z-score [3] | z-score [4] | z-score [5] | z-score [6] |
| --- | --- | --- | --- | --- | --- | --- |
| C[C@@]1([C@@H](NS(=O)(=O)c2cccc3cccnc23)c2ccc(-c3ccccc3)cc2)C[C@H]1C1CCCCC1 | 0.648 (inactive) | -0.209 | -0.748 | 2.32 (inactive) | 1.42 (inactive) | 0.534 (inactive) |
| C[C@]1(C(=O)NCC(F)(F)F)c2ccccc2C(=O)N(Cc2cc(C(F)(F)F)cc(C(F)(F)F)c2)[C@H]1c1ccc(CO)cc1 | 0.0939 (inactive) | 0.21 | 0.528 | -3.48 (inactive) | -0.496 (inactive) | -0.308 (inactive) |
| O=C1C2C=CC(C(O)C(c3ccccc3)c3ccccc3)N(Nc3ccccc3F)C2C(=O)N1c1ccccc1 (centres undefined) | 0.814 (inactive) | 0.768 | -0.373 | -2.65 (inactive) | 0.837 (inactive) | 0.29 (inactive) |
| COC(=O)C(CC#Cc1ccc2c(c1)[C@]1(C(=O)N2)[C@H](c2ccc(OCCO)cc2)N2[C@H](c3ccccc3)[C@H](c3ccccc3)OC(=O)[C@H]2[C@@H]1C(N)=O)C(=O)OC | 0.372 (inactive) | 0.657 | -0.983 | -1.34 (inactive) | -0.143 (inactive) | -0.303 (inactive) |
| Cc1ccc(S[C@]2(C(=O)NC(C)C)CC(=O)N(Cc3ccccc3)[C@@H]2c2ccc(CO)cc2I)cc1 | 1.69 (inactive) | -0.304 | -0.158 | -3.33 (inactive) | -0.641 (inactive) | -0.268 (inactive) |
| COc1ccc([Si](C)(C)[C@H]2[C@H](CC(=O)N3CCC[C@H]3CO)O[C@@]3(C(=O)N(C)c4c(Br)cc(C)cc43)[C@@H]2C)cc1 | 1.14 (inactive) | 0.341 | -1.56 | -5.84 (inactive) | 0.27 (inactive) | 0.523 (inactive) |
| O=C1NC(=O)C2C1C=CC(C(O)C(O)CO)N2Nc1ccccn1 (centres undefined) | -0.325 (inactive) | 0.129 | 0.488 | -0.781 (inactive) | -0.163 (inactive) | -0.239 (inactive) |
| CN1C(=O)C2C=CC(C(O)c3ccc(I)cc3)N(N(c3ccccc3)c3ccccc3)C2C1=O (centres undefined) | 0.157 (inactive) | 0.348 | 0.387 | -1.5 (inactive) | -0.839 (inactive) | -1.1 (inactive) |
| O=C(NC1CC1)[C@@H]1c2ccccc2C(=O)N(C2CCCCC2)[C@H]1c1ccc(CO)cc1 | 0.969 (inactive) | 0.647 | -1.1 | -3.16 (inactive) | -0.312 (inactive) | -0.617 (inactive) |
| COc1cc(Cc2cc3c(c(-c4ccccc4)n2)[Si](C(C)C)(C(C)C)OC3)cc(OC)c1OC | -0.166 (inactive) | -1.01 | -0.822 | -0.497 (inactive) | -0.628 (inactive) | -0.317 (inactive) |
| C[N+](C)(C)CCCC[C@@H]1NC(=O)[C@H]2C[C@@H](C(=O)NCCCCCN)[C@@H](c3ccc(O)cc3)N2C1=O | 0.528 (inactive) | 0.69 | 0.435 | -1.12 (inactive) | 0.932 (inactive) | 0.79 (inactive) |
| O=C1O[C@H](c2ccccc2)[C@H](c2ccccc2)N2[C@H]1[C@@H](C(=O)O)[C@]1(C(=O)Nc3ccc(C#CC4(O)CCCCCC4)cc31)[C@H]2c1ccccc1OCCO | 0.168 (inactive) | 0.779 | -0.21 | -5.71 (inactive) | 0.152 (inactive) | 0.579 (inactive) |
| C=C(COC)/C(=C/C[C@@H](OC(C)=O)c1cccc(OCCO)c1)c1cnc2ccccc2c1 | 0.281 (inactive) | 0.21 | -3.1 | -5.52 (inactive) | 0.271 (inactive) | -0.181 (inactive) |
| C=CCN1C(=O)[C@]2(O[C@H](CCO)[C@@H]([Si](C)(C)c3ccc(OC)cc3)[C@@H]2C)c2cc(N3C(=O)c4ccccc4Oc4ccccc43)ccc21 | 0.297 (inactive) | 0.671 | -2.42 | -4.93 (inactive) | -1.05 (inactive) | -1.5 (inactive) |
